Values joined by “and” are separate entries in the source; they are usually repeats but may differ in a detail not shown here. Identical values can stand only once. A number with no mark means an inactive call. Results filed as inconclusive are left out. A call without a number means that no potency is given here. Active and inactive are the calls of the source. Unless noted, the call rests on the fitted dose curve; in most records, active means well fitted curve in the direction sought with a large enough effect in the repeat runs; inconclusive means weak or mixed curves; inactive means no such curve, though single readings can be large; an effect the other way counts as inactive or inconclusive.
Assays:
[1] = molecular target: Estrogen receptor (Homo sapiens) (UniProt P03372); assay: qHTS assay to identify small molecule antagonists of the estrogen receptor alpha (ER-alpha) signaling pathway using the BG1 cell line in the presence of 0.1 nM 17-beta-estradiol (AID 1259244); further: nearly all actives have a fitted effect of over 50% in size; further: potency means the concentration at half of the fitted maximal effect
Outline: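 Luminescence after ONE-Glo (30 min, room temperature) measured ERE-luciferase activity in VM7Luc4E2 cells treated 22 h with compound and 0.1 nM final 17beta-estradiol as stimulator.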

[2] = qHTS assay to identify small molecule HDAC inhibitors (AID 1259364);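 further: wild-type HCT-116 cells with endogenous class I/II HDAC activity; top concentration of the series differs between compounds; nearly all actives have a fitted effect of over 45% in size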
Outline: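 HCT-116 (wild type), 1,500 cells/well, overnight; compound 2 hr 37C 5% CO2; HDAC-Glo I/II reagent 30 min RT; luminescence readout.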

[3] = qHTS assay to identify small molecule HDAC inhibitors - cell viability counter screen (AID 1259365); further: nearly all actives have a fitted effect of over 50% in size; further: potency means the concentration at half of the fitted maximal effect
Outline: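 Following a 2hr exposure of overnight-plated wild-type HCT-116 cells to DMSO-delivered compounds, CellTiter-Glo was added and luminescence recorded after 30min at room temperature.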

[4] = qHTS assay to identify small molecule agonists of the sonic hedgehog signaling (Shh) pathway - cell viability counter screen (AID 1259366); further: nearly all actives have a fitted effect of over 50% in size; further: potency means the concentration at half of the fitted maximal effect
Outline: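 After a 4hr attachment at 37C, NIH/3T3 cells bearing an integrated Gli1-driven luciferase reporter were dosed with compounds. Treatment lasted 24hr, with the final hour including CellTiter-Fluor for a fluorescence viability measurement.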

[5] = qHTS assay to identify small molecule agonists of the sonic hedgehog signaling (Shh) pathway (AID 1259368; calls by dose curve;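 further: NIH/3T3-derived 3T3Gli1-Luc cells carrying a stable Gli1-driven firefly luciferase reporter; series mostly up to about 92 µM; nearly all actives have a fitted effect of over 15% in size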)
Outline: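 Read-out: firefly luciferase luminescence from a Gli1 response element reporter stably integrated in NIH/3T3-derived 3T3Gli1-Luc cells, measured 30 min at room temperature after reagent addition. Compound exposure lasted 24 hr at 37 C, 5% CO2.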

[6] = qHTS assay to identify small molecule antagonists of the sonic hedgehog signaling (Shh) pathway (AID 1259369; calls by dose curve; further: nearly all actives have a fitted effect of over 45% in size; further: potency means the concentration at half of the fitted maximal effect)
Outline: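 Luminescence readout: firefly Luc under Gli1 response element in 3T3Gli1-Luc cells (NIH/3T3 clone). Antagonist mode, stimulation by conditioned medium; compound exposure 24hr at 37 C, 5% CO2.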

[7] = molecular target: Estrogen receptor beta (Homo sapiens) (UniProt Q92731); assay: qHTS assay to identify small molecule agonists of the estrogen receptor beta (ER-beta) signaling pathway (AID 1259377; active means well fitted activation curve with a large enough effect in the signal ratio in the repeat runs, not every such curve was filed as active; the % refers to the signal ratio)
Outline: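 In HEK293T cells bearing a UAS-beta-lactamase reporter under ER-beta control, DMSO-delivered compounds were incubated for 16 hr at 37C. Activity was detected as fluorescence 2 hours after LiveBLAzer B/G FRET substrate addition.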

[8] = qHTS assay to identify small molecule antagonists of the sonic hedgehog signaling (Shh) pathway - cell viability counter screen (AID 1259367); further: nearly all actives have a fitted effect of over 55% in size; further: potency means the concentration at half of the fitted maximal effect
Outline: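 Cytotoxicity was assessed in parallel with Shh reporter activity by measuring live-cell protease fluorescence (CellTiter-Fluor) in NIH/3T3 cells stably carrying Gli1-Luc, treated with compound under conditioned medium stimulation for 23 hr plus 1 hr reagent incubation.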

[9] = qHTS assay to identify small molecule phospholipidosis (PLD) inducers (AID 1259344; active means well fitted curve in the direction sought with a large enough effect; an effect the other way counts as inactive or inconclusive)
Outline: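 Cells (HepG2, 900 per well) attach for 4 h, receive LipidTOX Red and compound together, incubate 24 h at 37 C, are fixed 30 min with paraformaldehyde/Hoechst, then imaged at one site per well.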

Chain of Estrogen receptor (Homo sapiens) (P03372 whole entry, looked up): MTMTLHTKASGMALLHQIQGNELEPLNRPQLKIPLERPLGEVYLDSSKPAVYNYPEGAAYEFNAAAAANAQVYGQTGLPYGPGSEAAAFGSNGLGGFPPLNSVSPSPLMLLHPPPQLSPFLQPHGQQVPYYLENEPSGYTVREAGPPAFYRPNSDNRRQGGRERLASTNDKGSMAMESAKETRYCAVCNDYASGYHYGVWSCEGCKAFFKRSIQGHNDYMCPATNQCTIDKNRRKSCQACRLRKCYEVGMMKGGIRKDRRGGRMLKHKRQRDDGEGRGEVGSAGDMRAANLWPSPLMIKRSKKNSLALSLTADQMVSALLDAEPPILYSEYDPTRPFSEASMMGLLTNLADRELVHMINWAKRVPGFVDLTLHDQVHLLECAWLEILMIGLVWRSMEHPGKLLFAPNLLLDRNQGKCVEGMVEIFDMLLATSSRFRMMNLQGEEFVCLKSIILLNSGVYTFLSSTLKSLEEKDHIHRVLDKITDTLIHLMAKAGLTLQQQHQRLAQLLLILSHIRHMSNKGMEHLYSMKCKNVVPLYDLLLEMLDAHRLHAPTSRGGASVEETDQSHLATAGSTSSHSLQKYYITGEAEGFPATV
Chain of Estrogen receptor beta (Homo sapiens) (Q92731 whole entry, looked up): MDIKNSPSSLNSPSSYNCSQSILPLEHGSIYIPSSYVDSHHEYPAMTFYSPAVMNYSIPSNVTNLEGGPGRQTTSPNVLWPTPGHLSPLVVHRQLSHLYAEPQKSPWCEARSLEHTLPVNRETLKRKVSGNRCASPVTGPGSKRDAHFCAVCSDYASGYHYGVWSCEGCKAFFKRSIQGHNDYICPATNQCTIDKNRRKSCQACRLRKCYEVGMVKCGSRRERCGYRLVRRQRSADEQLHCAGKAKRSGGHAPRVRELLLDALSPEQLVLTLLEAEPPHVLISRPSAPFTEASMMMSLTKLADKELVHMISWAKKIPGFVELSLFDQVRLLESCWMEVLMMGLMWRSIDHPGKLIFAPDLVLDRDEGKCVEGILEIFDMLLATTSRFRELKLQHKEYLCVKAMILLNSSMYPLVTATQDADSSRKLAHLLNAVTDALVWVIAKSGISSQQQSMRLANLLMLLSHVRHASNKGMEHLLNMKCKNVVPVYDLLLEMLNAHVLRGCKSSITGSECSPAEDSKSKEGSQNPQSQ

| Structure (SMILES) | Potency [1] | Potency [2] | Potency [3] | Potency [4] | Potency [5] | Potency [6] | Potency [7] | Potency [8] | Potency [9] |
| --- | --- | --- | --- | --- | --- | --- | --- | --- | --- |
| CCOC(=O)N1CCC(=C2c3ccc(Cl)cc3CCc3cccnc32)CC1 | 61.1 µM (active) | inactive | inactive | 61.1 µM (active) | inactive | 43.3 µM (active) and 13.3 µM (active) | inactive |  |  |
| COc1cccc(CCc2ccccc2OCC(CN(C)C)OC(=O)CCC(=O)O)c1 (centres undefined) | inactive | inactive | inactive |  | inactive | 16.8 µM (active) |  | inactive |  |
| Cc1ccc(CCn2c3c(c4cc(Cl)ccc42)CN(C)CC3)cn1 | inactive | inactive | inactive |  | inactive |  |  |  |  |
| CCCCCCCCCCc1ccccc1 | inactive | inactive | inactive | inactive | inactive | inactive |  |  |  |
| COC(=O)CC(C)CCC=C(C)C (centres undefined) | inactive | inactive | inactive | inactive | inactive |  | inactive | inactive |  |
| CN(C)CCCN1c2ccccc2Sc2ccc(C(F)(F)F)cc21 | inactive | inactive | inactive | inactive | inactive | 29.8 µM (active) |  |  |  |
| C/C=C/C(=O)C1=C(C)CCCC1(C)C | inactive | inactive | inactive | inactive | inactive |  | inactive | inactive |  |
| CCCCCCCCCCOCC(O)CN (centres undefined) | inactive | inactive | inactive |  | inactive | 11.9 µM (active) |  | inactive |  |
| COc1ccc2sc(C(=O)Nc3nnn[nH]3)c(OC(C)C)c2c1 | 30.5 µM (active) | inactive | inactive | 27.2 µM (active) | inactive | 6.83 µM (active) | inactive |  |  |
| CCc1ccc(O)c(C(C)(C)C)c1 | inactive | inactive | inactive | inactive | inactive | inactive | inactive | inactive |  |
| O=S(=O)(O)CCCN1CCOCC1 | inactive | inactive | inactive | inactive | inactive | inactive | inactive | inactive |  |
| CC[N+](CC)(CC)Cc1ccccc1 | inactive | inactive | inactive | inactive | inactive | inactive | inactive |  |  |
| CC(C)=CCCC(C)CCOC(=O)C(C)C (centres undefined) | inactive | inactive | inactive | inactive | inactive | inactive | inactive |  |  |
| C/C=C/C=N/NC(=O)c1ccncc1 |  | inactive | inactive |  | inactive | inactive | inactive | 26.6 µM (active) | inactive |
| O=C1c2c(O)ccc([N+](=O)[O-])c2C(=O)c2c([N+](=O)[O-])ccc(O)c21 | 27.1 µM (active) |  | 21.5 µM (active) | 17.1 µM (active) | inactive | 1.52 µM (active) | inactive | 10.8 µM (active) |  |
| Cc1c(-c2ccc(O)cc2)n(Cc2ccc(OCCN3CCCCCC3)cc2)c2ccc(O)cc12 |  | inactive | inactive | 13.3 µM (active) | inactive | 11.9 µM (active) |  | 26.6 µM (active) |  |

| Structure (SMILES) | Potency [1] | Potency [2] | Potency [3] | Potency [4] | Potency [5] | Potency [6] | Potency [7] | Potency [8] | Potency [9] |
| --- | --- | --- | --- | --- | --- | --- | --- | --- | --- |
| C=C[C@](C)(O)CC[C@@H]1[C@@]2(C)CCCC(C)(C)[C@@H]2CC[C@@]1(C)O | 61.1 µM (active) | inactive | inactive |  | inactive | 61.1 µM (active) |  |  |  |
| CC(O)C#CC(C)O (centres undefined) | inactive |  |  | 53.9 µM (active) | inactive | 24.1 µM (active) |  | 60.5 µM (active) |  |
| Brc1ccccc1-c1ccccc1 |  | inactive | inactive | inactive | inactive | inactive |  | inactive | inactive |
| Cc1ccc(N)cc1O |  |  | inactive | inactive | inactive |  |  |  | inactive |
| CC(C)c1ccc(O)c(C(C)C)c1 |  | inactive | inactive | inactive | inactive | inactive | inactive | inactive |  |
| C/C=C/c1ccc(OC)c(OC)c1 |  | inactive | inactive | inactive | inactive | inactive | inactive | inactive |  |
| O=C(O)CCn1c2c(c3ccccc31)C[C@H](NS(=O)(=O)c1ccc(F)cc1)CC2 |  | inactive | inactive | inactive | inactive | inactive |  |  | inactive |
| CCCCC(CC)COC(=O)c1ccc(O)cc1 (centres undefined) |  | inactive | inactive | inactive | inactive | 43.3 µM (active) | inactive | 54.3 µM (active) |  |
| NCCCC(O)(P(=O)(O)O)P(=O)(O)O |  | inactive | inactive | inactive | inactive | inactive |  | inactive | inactive |
| Clc1ccccc1CN1CCc2sccc2C1 |  | inactive | inactive | inactive | inactive | inactive |  | inactive | inactive |
| COc1ccccc1OCCNCC(O)COc1cccc2[nH]c3ccccc3c12 (centres undefined) |  | inactive | inactive | 26.6 µM (active) | inactive | 21.1 µM (active) | inactive |  | inactive |
| Clc1ccc(C(Cn2ccnc2)OCc2ccsc2Cl)c(Cl)c1 (centres undefined) |  | inactive | inactive |  | inactive | 11.9 µM (active) |  |  | inactive |
| CCC1(c2cnc[nH]2)Cc2ccccc2C1 |  | inactive | inactive | inactive | inactive | inactive |  | inactive |  |
| C=C(C)C(=O)OCCC[Si](Cl)(Cl)Cl |  | inactive | inactive | inactive | inactive |  | inactive | inactive |  |
| O=C1c2c(O)ccc(O)c2C(=O)c2c(NCCNCCO)ccc(NCCNCCO)c21 |  | inactive | inactive | 21.1 µM (active) | inactive | 0.0473 µM (active) | inactive |  | inactive |
